Among all 330,000 compounds or so, about 1,900 (0.58%) were called active. About 4% were inconclusive and are not listed. Only a sample is shown. Entries with a potency or affinity are not part of this list. Unmarked numbers belong to inactive results. No stated cut-off is given here; in the data, inconclusive means inhibition above about 70% without an active follow-up result; inactive means below that.
Experiment: M. tuberculosis growth inhibition, HTS (AID 449762);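 further: bacterial growth assessed after seven days of incubation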
Details: M. tuberculosis H37Rv growth inhibition, 7H9 media; at 25 µM; stronger effect = higher value

Row | Structure (SMILES) | inhibition
1 | CC(C)(C)c1ccc(C(=O)C=[N+]=[N-])cc1 | -1.15%
2 | CCOc1ccc(C(=O)/C=C/c2ccccc2C(F)(F)F)cc1 | 9.8%
3 | COc1ccc(CC(=O)NNC(=O)CCc2ccccc2)cc1OC | 0.55%
4 | O=C(NCC(O)c1ccccc1)c1ccccc1 (stereo unspecified) | -1.58%
5 | Cc1ccc(C)c(Cc2c(C)nc3c(C(=O)NCc4ccc5c(c4)OCO5)cnn3c2C)c1 | 65.9%
6 | CN1C(=O)/C(=C/c2ccc(OCc3cccc(F)c3)cc2)NC1=S | 14.5%
7 | COc1ccc(NC(=S)Nc2ccccn2)cc1 | -2.6%
8 | Cc1cccc(NC(=S)Nc2ccccn2)c1 | -7.66%
9 | CCCNC(=S)Nc1ccccc1 | 0.1%
10 | CCCNC(=S)Nc1ccc(Oc2ccccc2)cc1 | -11%
11 | N#Cc1cc2c(nc1SCc1cccnc1)CCCCC2 | 7.53%
12 | CC1CCN(S(=O)(=O)c2ccc(S(=O)(=O)N3CCC4(CC3)OCCO4)cc2)CC1 | 0.35%
13 | Cc1cc(NC(=O)/C=C/C(=O)N(CC(=O)NC2CCCC2)c2cccc3ccccc23)no1 | -2.08%
14 | COc1ccc(CCNCC2C(Oc3ccc(Cl)cc3)C(=O)N2c2ccccc2C)cc1OC (stereo unspecified) | 11.7%
15 | COC(=O)c1ccc2c(=O)[nH]c(COC(=O)CCC(=O)c3ccc(Cl)cc3)nc2c1 | 0.04%
16 | Cc1cc(=O)c2ccc3ccccc3c2[nH]1 | 10.2%
17 | CCCc1c(C)nc2ccc(OC)cc2c1SCCC(=O)O | -2.63%
18 | COc1ccc(C(=O)Nc2cc3c(cc2Cl)OCCCO3)cc1 | 5.96%
19 | COc1cccc(NC(=O)CSc2nc3n[nH]c(C)c3c(=N)n2-c2cccc(OC)c2)c1 | -0.47%
20 | CCc1ccccc1NC(=O)CSc1nc2n[nH]c(C)c2c(=N)n1-c1cccc(OC)c1 | 7.97%
21 | O=C(CSc1ccc(Br)cc1)N1CCN(C(=O)c2ccco2)CC1 | 2.56%
22 | COc1ccc(C(=O)C2CCCN(Cc3cn[nH]c3-c3ccccc3)C2)cc1OC (stereo unspecified) | 2.2%
23 | O=C(c1ccc2c(c1)OCO2)C1CCCN(Cc2cn[nH]c2-c2ccccc2)C1 (stereo unspecified) | 4.84%

Row | Structure (SMILES) | inhibition
24 | CC1Cc2cccc3c(O)c(C(=O)c4nn[nH]n4)c(=O)n1c23 (stereo unspecified) | 14.9%
25 | N#Cc1nc(COc2ccccc2)oc1N1CCCC1 | -0.06%
26 | CC(C)NC(=O)c1onc(CSc2cccc(F)c2)c1C(=O)O | 33.3%
27 | CC(C)NC(=O)c1onc(CSc2ccc(F)c(F)c2)c1C(=O)NC(C)C | 8.4%
28 | COc1ccc(C)cc1N(C(=O)c1snc(C(N)=O)c1N)C(C(=O)NC1CCCC1)c1ccc(F)cc1 (stereo unspecified) | 41.8%
29 | CCOC(=O)c1sc(NC(=S)NC(=O)c2cccc(Cl)c2)c(C(=O)OCC)c1C | 3.64%
30 | C#C[C@]1(O)CC[C@H]2[C@@H]3CCc4cc(OC)ccc4[C@H]3CC[C@@]21C | -0.52%
31 | C#C[C@]1(O)CC[C@H]2[C@@H]3CCc4cc(O)ccc4[C@H]3CC[C@@]21C | 2.29%
32 | Cc1cc(C)nc(Sc2nc(Nc3ccccc3)nc(Sc3nc(C)cc(C)n3)n2)n1 | -5.43%
33 | Cc1csc(SCCN2C(=O)c3ccccc3C2=O)n1 | 1.44%
34 | O=[N+]([O-])c1ccc2nc(-c3ccccc3)oc2c1 | -0.96%
35 | O=[N+]([O-])c1ccc2c(c1)oc1ccccc12 | -7.51%
36 | Cn1c(=O)c2c(nc(CN3CCN(c4ccc(F)cc4)CC3)n2Cc2ccccc2F)n(C)c1=O | -1.15%
37 | Cc1cc(C(=O)OCC(=O)Nc2cccnc2Cl)c2ccccc2n1 | 3.92%
38 | COc1ccc(OC)c(C(=O)NC(CC(N)=O)c2ccc(NCC3CC3)c([N+](=O)[O-])c2)c1 (stereo unspecified) | 8.73%
39 | COc1ccc(CCNc2ccc(C(CC(N)=O)NC(=O)c3cc(OC)ccc3OC)cc2[N+](=O)[O-])cc1 (stereo unspecified) | -2.34%
40 | Cc1cc(C(=O)COc2ccc3ccc(=O)oc3c2)c(C)n1C | -2.83%
41 | Cc1cc(-n2c(C)cc(C(=O)COc3ccc(F)c(F)c3)c2C)no1 | 12.9%
42 | Cc1ccc(Cl)cc1N1CCN(Cc2cc3c(cc2O)CCC3)CC1 | -2.77%
43 | COc1cccc(CN(C)C(=O)c2cc(S(=O)(=O)NCc3ccccc3)ccc2C)c1OC | -0.57%
44 | COc1ccc(-c2nc(C#N)c(NCc3cccnc3)o2)cc1OC | -2.1%
45 | Cc1ccc(-n2cc(CNCCN3CCOC3=O)c(-c3ccc(F)cc3)n2)cc1 | 6%
46 | COc1ccc(-c2nn(-c3ccccc3F)cc2CNCCn2nc(C)cc2C)cc1 | 63.9%

Row | Structure (SMILES) | inhibition
47 | O=C(CS(=O)(=O)c1ccccc1)Nc1ccc(Cl)cn1 | -23.7%
48 | O=C(CCNC(=O)N1CC(=O)Nc2ccccc21)Nc1ccc(F)c(Cl)c1 | 1.86%
49 | Nc1nc(SCc2c(F)cccc2Cl)[nH]c(=O)c1-c1ccccc1 | 3.32%
50 | CCC(=O)N1c2ccc(S(=O)(=O)CCC(=O)N3CCN(c4ccccc4F)CC3)cc2CC1C (stereo unspecified) | -7.68%
51 | CCOC(=O)N1CCN(C(=O)CCS(=O)(=O)c2ccc3c(c2)CC(C)N3C(=O)CC)CC1 (stereo unspecified) | 7.71%
52 | CCCCn1c(N)c(N(CC(C)C)C(=O)CCCc2nc3ccccc3s2)c(=O)[nH]c1=O | -2.46%
53 | Cc1cc(C)n(S(=O)(=O)c2ccc3oc(=O)ccc3c2)n1 | 2.71%
54 | CCCCC(=O)NC(Nc1sc2c(c1C(N)=O)CCCC2)(C(=O)OCC)C(F)(F)F (stereo unspecified) | 5.17%
55 | Cc1ccc(-n2nnnc2SCC(=O)c2c(N)n(C3CC3)c(=O)[nH]c2=O)c(C)c1 | -6.46%
56 | COc1ccc(C(=O)C2CCCN(C3CSCCSC3)C2)cc1OC (stereo unspecified) | -3.92%
57 | COc1ccc(C(=O)C2CCCN(C3CSCCSC3)C2)c(OC)c1 (stereo unspecified) | 5.9%
58 | CCOC(=O)c1c(C)nc2sc(C(N)=O)c(N)c2c1-c1ccc(OC)cc1 | -6.87%
59 | NC(=O)CCN(Cc1ccccc1)S(=O)(=O)c1ccccc1 | -1.39%
60 | CCCCNC(=O)COC(=O)CNC(=O)c1cc(Cl)cc([N+](=O)[O-])c1 | 6.26%
61 | C=CCn1cnc2c(oc3ccccc32)c1=O | 0.22%
62 | c1ccc(CNc2ncnc3c2cnn3-c2ccccc2)cc1 | -6.95%
63 | CCCCNc1ncnc2c1cnn2-c1ccccc1 | 11.5%
64 | CCN1CCN(c2ncnc3c2cnn3-c2ccccc2)CC1 | -10%
65 | c1ccc(-n2ncc3c(N4CCCCC4)ncnc32)cc1 | -3.33%
66 | CC(C)(C)c1ccc(-c2noc(C(=O)NN)n2)cc1 | -2.97%
67 | NS(=O)(=O)c1ccc(NC(=O)COC(=O)CN2C(=O)C3CC=CCC3C2=O)cc1 (stereo unspecified) | -21.8%
68 | Cn1cc(C(=O)c2ccc(F)cc2)cc1-c1nc2ccccc2n1C | 65.4%
69 | Cn1cc(C(=O)c2ccccc2)cc1-c1nc2ccccc2n1C | 24.3%

Row | Structure (SMILES) | inhibition
70 | O=C(COC(=O)c1ccccn1)Nc1ccc2c(c1)OCCO2 | -1.75%
71 | CNC(=O)COc1ccc(Nc2nnc(-c3ccc(C)c(S(N)(=O)=O)c3)c3ccccc23)cc1 | 3.37%
72 | CC(=O)c1ccc(NC(=O)C(C)OC(=O)c2cccc(-n3cnnn3)c2)cc1 (stereo unspecified) | -2.06%
73 | CCOC(=O)c1cn(Cc2ccc(Cl)cc2Cl)c2cc(C)nn2c1=O | -10.3%
74 | COc1ccc(-c2cn(Cc3cccc(OC)c3)nn2)cc1 | -1.15%
75 | CCCCCc1ccc(-c2cn(Cc3ccc(C)cc3)nn2)cc1 | 2.43%
76 | CCN(C(=O)COC(=O)c1cc(-c2ccc3cc(OC)ccc3c2)nc2ccccc12)C1CCS(=O)(=O)C1 (stereo unspecified) | 12.4%
77 | CN1N=C(/C=C/c2ccccc2)CCC1=O | -6.09%
78 | COC1C(OC(=O)c2ccc(C)[nH]2)C(O)C(Oc2ccc3c(O)c(NC(=O)c4ccc(O)c(CC=C(C)C)c4)c(=O)oc3c2Cl)OC1(C)C (stereo unspecified) | -2.53%
79 | Cc1c(O)ccc2c(O)c(NC(=O)c3ccc4c(c3)CCC(C)(C)O4)c(=O)oc12 | 1.87%
80 | COc1ccc([C@H]2CC(=O)C=C(c3cccc(CO)c3)C2)cc1 | -3.53%
81 | COc1cc(NC(=O)C/C(C)=N/NC(=O)c2cccc(O)c2)c(OC)cc1Cl | -0.8%
82 | COc1cc(NC(=O)C/C(C)=N/NC(=O)Cc2ccccc2)c(OC)cc1Cl | 9.08%
83 | COc1ccc(NS(=O)(=O)c2ccc(NC(=O)C3CCCO3)cc2)cc1 (stereo unspecified) | -9.85%
84 | COc1cccc(C2(C)NC(=O)N(CC(=O)Nc3ccc(N4CCOCC4)cc3)C2=O)c1 (stereo unspecified) | -10%
85 | CCCCOc1cccc(C(=O)Nc2ccc(NC(=O)c3cccs3)cc2)c1 | 2.91%
86 | Cn1c(CNc2ccc(O)cc2)nc2ccccc21 | -0.5%
87 | Cc1ccccc1NCc1nc2ccccc2n1C | 2.8%
88 | CC(=O)Nc1ccc(S(=O)(=O)Nc2ccc(N3CCOCC3)cc2)cc1 | 1.49%
89 | CC(=O)Nc1ccc(N2CCCCC2)cc1 | 1.6%
90 | O=C(O)c1cccc(N2C(=O)C3C4C=CC(C4=C(c4ccccc4)c4ccccc4)C3C2=O)c1 (stereo unspecified) | 4.23%
91 | CC(=O)C[C@@H](O)CC(=O)[C@@H]1OC(=O)CCCCCCCCc2ccccc21 | 0.55%
